# PubChem BioAssay (NCATS)
# Records with an inconclusive call do not appear. The source made the active and inactive calls. Calls come from the whole dose curve.
# Assay: Cell Viability - MRC5 (AID 434);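 note: potency reflects cytotoxicity seen as loss of intracellular ATP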
# Settings: MRC5 lung fibroblast viability, qHTS
# Text: NIH Chemical Genomics Center [NCGC]
# NIH Molecular Libraries Screening Centers Network [MLSCN]
# National Institutes of Environmental Health Sciences [NIEHS]
# National Toxicology Program [NTP]
# We have developed a 1536-well cell-based assay for quantitative high throughput screening (qHTS) against a number of cell lines to determine in vitro cytotoxicity of small molecules. This particular assay uses the MRC5 cell line which is derived from normal human lung fibroblasts.
# NCGC Assay Protocol Summary:
# The CellTiter-Glo luminescent cell viability assay (Promega) is a homogeneous method to measure the number of viable cells in culture. The end point readout of this assay is based on quantitation of intracellular ATP, an indicator of metabolic activity, using the luciferase reaction. Luciferase catalyzes the oxidation of beetle Luciferin to oxyluciferin and light in the presence of ATP. The luminescent signal is proportional to amount of ATP present.
# Using the CellTiter-Glo luminescent cell viability assay, the amount of cellular ATP was measured in the MRC5 cell line with complete culture medium following compound treatment for 40 hours. The assay was performed in opaque white Kalypsys 1536-well plates. In the screen, tamoxifen and doxorubicin were used as positive controls. Library compounds were measured for their ability to cause acute toxicity in the cell line, as reflected by a decrease in intracellular ATP levels, in a concentration-dependent manner. Data were normalized to the controls for basal activity (DMSO only) and 100% inhibition (100 uM tamoxifen). AC50 values were determined from concentration-response data modeled with the standard Hill equation.
# qHTS protocol for CellTiter Glo MRC5 cellular assay
# [Step] [Parameter] [Value] [Description]
# 1. Reagent; 5 uL; 1500 MRC5 cells/well
# 2. Time; 5 hr; 37 °C incubation
# 4. Controls; 23 nL; Tamoxifen 0.34 uM to 100 uM & Doxorubicin 0.02 nM to 100 uM
# 5. Time; 40 hr; 37 °C incubation
# 6. Reagent; 5 uL; CellTiter Glo reagent
# 7. Time; 20 min; Room Temperature
# 8. Detection; Luminescence; Viewlux plate reader
# Keywords: cell viability, cytotoxicity, MRC5 cell line, luminescence, NTPHTS, NTPHTS_NCGC, NIEHS, EPA, DSSTox, MLSMR, MLSCN, NIH Roadmap, qHTS, NCGC
# Potency is the fitted concentration of half-maximal effect.
row,Compound,Potency
1,CC(C)(C)c1ccc(OCC2CO2)cc1 (stereo not given),> 92 µM (inactive)
2,Cc1cccc(C(=O)O)c1,> 92 µM (inactive)
3,CCCCCCCCCCCCOCC1CO1 (stereo not given),> 92 µM (inactive)
4,CCCCCNCCCCC,> 92 µM (inactive)
5,CCCCC=O,> 92 µM (inactive)
6,CCCCOCCOCCSC#N,> 92 µM (inactive)
7,Cc1ccc2c(c1[N+](=O)[O-])C(=O)c1ccccc1C2=O,> 92 µM (inactive)
8,Nc1cccc([N+](=O)[O-])c1,> 92 µM (inactive)
9,O=C(O)c1ccc(Cl)c(Cl)c1,> 92 µM (inactive)
10,CCCOCC(C)OCC(C)O (stereo not given),> 92 µM (inactive)
11,CC(=C/C=C/C(C)=C/C=C/C=C(C)/C=C/C=C(C)/C=C/C(=O)O)/C=C/C(=O)O,> 92 µM (inactive)
12,Cc1ccc2oc(=O)ccc2c1,> 92 µM (inactive)
13,CCC(C)(C)OC,> 92 µM (inactive)
14,Cc1ccc(C)cc1,> 92 µM (inactive)
15,O=P(O)(OCc1ccccc1)OCc1ccccc1,> 92 µM (inactive)
16,OCCO,> 92 µM (inactive)
17,Nc1c(Cl)cc(Cl)cc1Cl,> 92 µM (inactive)
18,CC(=O)OC(C)C,> 92 µM (inactive)
19,COC(=O)CS,> 92 µM (inactive)
20,O=[N+]([O-])c1cccc(C(F)(F)F)c1,> 92 µM (inactive)

row,Compound,Potency
1,O=[N+]([O-])c1ccc2nc[nH]c2c1,> 92 µM (inactive)
2,Cc1ccc2ncccc2c1,> 92 µM (inactive)
3,c1ccc(Nc2ccccc2)cc1,> 92 µM (inactive)
4,CCCCC(CC)CO (stereo not given),> 92 µM (inactive)
5,Cc1ccc(C)c(O)c1,> 92 µM (inactive)
6,Cc1cccc2ccccc12,> 92 µM (inactive)
7,OC/C(Br)=C(\Br)CO,> 92 µM (inactive)
8,Cc1cc(C)cc(N)c1,> 92 µM (inactive)
9,Cc1cc(C)cc(O)c1,> 92 µM (inactive)
10,Cc1nc2ccc(Cl)cc2[nH]1,> 92 µM (inactive)
11,Clc1cc(Cl)cc(Cl)c1,> 92 µM (inactive)
12,O=Cc1ccc(CO)o1,> 92 µM (inactive)
13,O=C(O)c1ccc(C(=O)O)cc1,> 92 µM (inactive)
14,Cc1ccccc1C(N)=O,> 92 µM (inactive)
15,O=C(O)c1cccc([N+](=O)[O-])c1,> 92 µM (inactive)
16,S=C([S-])NCCNC(=S)[S-].[Zn+2],> 92 µM (inactive)
17,CC(O)CC(C)O (stereo not given),> 92 µM (inactive)
18,C=CCCCCCCC=C,> 92 µM (inactive)
19,Cc1cscn1,> 92 µM (inactive)
20,O=C(O)CNC(=O)c1ccc(CO)o1,> 92 µM (inactive)
